# The supplement of paper PMC4466140
# Target: AgAbp1
# Test: SPOT peptide array binding signal intensity (averaged, normalized) (arbitrary units (background-subtracted, floor 0; scale differs between SH3 domains)); higher = stronger binding of the SH3 domain to the peptide
# Summary of the method: (§1)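 The binding signal is the normalized, background-subtracted spot intensity averaged over replicates; its arbitrary units differ between domains. It was obtained by incubating 10 μg/ml GST-fused SH3 domains from four yeast species overnight at 4°C in TBS-based blocking buffer on cellulose membranes with synthetic 15-mer peptides, cysteines replaced by serines, then detecting with anti-GST antibody, HRP anti-mouse secondary and luminol.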
row,Binder,SPOT peptide array binding signal intensity
1,GKKVRPLLVLLLSRA,≤ 0

# Target: AgBbc1
# Test: as above
# Summary of the method: as §1
row,Binder,SPOT peptide array binding signal intensity
1,GKKVRPLLVLLLSRA,≤ 0

# Target: AgBem1-D1
# Test: as above
# Summary of the method: as §1
row,Binder,SPOT peptide array binding signal intensity
1,GKKVRPLLVLLLSRA,≤ 0

# Target: AgBzz1-D1
# Test: as above
# Summary of the method: as §1
row,Binder,SPOT peptide array binding signal intensity
1,GKKVRPLLVLLLSRA,23.5

# Target: AgBzz1-D2
# Test: as above
# Summary of the method: as §1
row,Binder,SPOT peptide array binding signal intensity
1,GKKVRPLLVLLLSRA,2

# Target: AgCyk3
# Test: as above
# Summary of the method: as §1
row,Binder,SPOT peptide array binding signal intensity
1,GKKVRPLLVLLLSRA,5

# Target: AgFus1
# Test: as above
# Summary of the method: as §1
row,Binder,SPOT peptide array binding signal intensity
1,GKKVRPLLVLLLSRA,3030

# Target: AgHof1
# Test: as above
# Summary of the method: as §1
row,Binder,SPOT peptide array binding signal intensity
1,GKKVRPLLVLLLSRA,0.5

# Target: AgHse1
# Test: as above
# Summary of the method: as §1
row,Binder,SPOT peptide array binding signal intensity
1,GKKVRPLLVLLLSRA,1180

# Target: AgLsb1
# Test: as above
# Summary of the method: as §1
row,Binder,SPOT peptide array binding signal intensity
1,GKKVRPLLVLLLSRA,≤ 0

# Target: AgLsb4
# Test: as above
# Summary of the method: as §1
row,Binder,SPOT peptide array binding signal intensity
1,GKKVRPLLVLLLSRA,702

# Target: AgMyo5
# Test: as above
# Summary of the method: as §1
row,Binder,SPOT peptide array binding signal intensity
1,GKKVRPLLVLLLSRA,≤ 0

# Target: AgNbp2
# Test: as above
# Summary of the method: as §1
row,Binder,SPOT peptide array binding signal intensity
1,GKKVRPLLVLLLSRA,280

# Target: AgRvs167
# Test: as above
# Summary of the method: as §1
row,Binder,SPOT peptide array binding signal intensity
1,GKKVRPLLVLLLSRA,1.5

# Target: AgSho1
# Test: as above
# Summary of the method: as §1
row,Binder,SPOT peptide array binding signal intensity
1,GKKVRPLLVLLLSRA,795

# Target: AgSla1-D1-D2
# Test: as above
# Summary of the method: as §1
row,Binder,SPOT peptide array binding signal intensity
1,GKKVRPLLVLLLSRA,≤ 0

# Target: AgSla1-D3
# Test: as above
# Summary of the method: as §1
row,Binder,SPOT peptide array binding signal intensity
1,GKKVRPLLVLLLSRA,1

# Target: CaAbp1-D1
# Test: as above
# Summary of the method: as §1
row,Binder,SPOT peptide array binding signal intensity
1,GKKVRPLLVLLLSRA,208

# Target: CaAbp1-D2
# Test: as above
# Summary of the method: as §1
row,Binder,SPOT peptide array binding signal intensity
1,GKKVRPLLVLLLSRA,134

# Target: CaBbc1
# Test: as above
# Summary of the method: as §1
row,Binder,SPOT peptide array binding signal intensity
1,GKKVRPLLVLLLSRA,0.5

# Target: CaBem1-D1
# Test: as above
# Summary of the method: as §1
row,Binder,SPOT peptide array binding signal intensity
1,GKKVRPLLVLLLSRA,≤ 0

# Target: CaBzz1-D1
# Test: as above
# Summary of the method: as §1
row,Binder,SPOT peptide array binding signal intensity
1,GKKVRPLLVLLLSRA,45

# Target: CaBzz1-D2
# Test: as above
# Summary of the method: as §1
row,Binder,SPOT peptide array binding signal intensity
1,GKKVRPLLVLLLSRA,8

# Target: CaCyk3
# Test: as above
# Summary of the method: as §1
row,Binder,SPOT peptide array binding signal intensity
1,GKKVRPLLVLLLSRA,9

# Target: CaFus1
# Test: as above
# Summary of the method: as §1
row,Binder,SPOT peptide array binding signal intensity
1,GKKVRPLLVLLLSRA,3530

# Target: CaHof1
# Test: as above
# Summary of the method: as §1
row,Binder,SPOT peptide array binding signal intensity
1,GKKVRPLLVLLLSRA,1.5

# Target: CaHse1
# Test: as above
# Summary of the method: as §1
row,Binder,SPOT peptide array binding signal intensity
1,GKKVRPLLVLLLSRA,120

# Target: CaLsb1
# Test: as above
# Summary of the method: as §1
row,Binder,SPOT peptide array binding signal intensity
1,GKKVRPLLVLLLSRA,≤ 0

# Target: CaLsb4
# Test: as above
# Summary of the method: as §1
row,Binder,SPOT peptide array binding signal intensity
1,GKKVRPLLVLLLSRA,7.5

# Target: CaMyo5
# Test: as above
# Summary of the method: as §1
row,Binder,SPOT peptide array binding signal intensity
1,GKKVRPLLVLLLSRA,≤ 0

# Target: CaNbp2
# Test: as above
# Summary of the method: as §1
row,Binder,SPOT peptide array binding signal intensity
1,GKKVRPLLVLLLSRA,1520

# Target: CaRvs167
# Test: as above
# Summary of the method: as §1
row,Binder,SPOT peptide array binding signal intensity
1,GKKVRPLLVLLLSRA,28.3

# Target: CaRvs167-3
# Test: as above
# Summary of the method: as §1
row,Binder,SPOT peptide array binding signal intensity
1,GKKVRPLLVLLLSRA,50.8

# Target: CaSho1
# Test: as above
# Summary of the method: as §1
row,Binder,SPOT peptide array binding signal intensity
1,GKKVRPLLVLLLSRA,562

# Target: CaSla1-D1-D2
# Test: as above
# Summary of the method: as §1
row,Binder,SPOT peptide array binding signal intensity
1,GKKVRPLLVLLLSRA,≤ 0

# Target: CaSla1-D3
# Test: as above
# Summary of the method: as §1
row,Binder,SPOT peptide array binding signal intensity
1,GKKVRPLLVLLLSRA,28

# Target: ScAbp1
# Test: as above
# Summary of the method: as §1
row,Binder,SPOT peptide array binding signal intensity
1,GKKVRPLLVLLLSRA,3.5

# Target: ScBbc1
# Test: as above
# Summary of the method: as §1
row,Binder,SPOT peptide array binding signal intensity
1,GKKVRPLLVLLLSRA,≤ 0

# Target: ScBem1-D1
# Test: as above
# Summary of the method: as §1
row,Binder,SPOT peptide array binding signal intensity
1,GKKVRPLLVLLLSRA,≤ 0

# Target: ScBzz1-D1
# Test: as above
# Summary of the method: as §1
row,Binder,SPOT peptide array binding signal intensity
1,GKKVRPLLVLLLSRA,18

# Target: ScBzz1-D2
# Test: as above
# Summary of the method: as §1
row,Binder,SPOT peptide array binding signal intensity
1,GKKVRPLLVLLLSRA,104

# Target: ScCyk3
# Test: as above
# Summary of the method: as §1
row,Binder,SPOT peptide array binding signal intensity
1,GKKVRPLLVLLLSRA,41

# Target: ScFus1
# Test: as above
# Summary of the method: as §1
row,Binder,SPOT peptide array binding signal intensity
1,GKKVRPLLVLLLSRA,1690

# Target: ScHof1
# Test: as above
# Summary of the method: as §1
row,Binder,SPOT peptide array binding signal intensity
1,GKKVRPLLVLLLSRA,≤ 0

# Target: ScHse1
# Test: as above
# Summary of the method: as §1
row,Binder,SPOT peptide array binding signal intensity
1,GKKVRPLLVLLLSRA,1540

# Target: ScLsb1
# Test: as above
# Summary of the method: as §1
row,Binder,SPOT peptide array binding signal intensity
1,GKKVRPLLVLLLSRA,≤ 0

# Target: ScLsb2
# Test: as above
# Summary of the method: as §1
row,Binder,SPOT peptide array binding signal intensity
1,GKKVRPLLVLLLSRA,≤ 0

# Target: ScLsb3
# Test: as above
# Summary of the method: as §1
row,Binder,SPOT peptide array binding signal intensity
1,GKKVRPLLVLLLSRA,97

# Target: ScLsb4
# Test: as above
# Summary of the method: as §1
row,Binder,SPOT peptide array binding signal intensity
1,GKKVRPLLVLLLSRA,≤ 0

# Target: ScMyo3
# Test: as above
# Summary of the method: as §1
row,Binder,SPOT peptide array binding signal intensity
1,GKKVRPLLVLLLSRA,≤ 0

# Target: ScMyo5
# Test: as above
# Summary of the method: as §1
row,Binder,SPOT peptide array binding signal intensity
1,GKKVRPLLVLLLSRA,≤ 0

# Target: ScNbp2
# Test: as above
# Summary of the method: as §1
row,Binder,SPOT peptide array binding signal intensity
1,GKKVRPLLVLLLSRA,237

# Target: ScPex13
# Test: as above
# Summary of the method: as §1
row,Binder,SPOT peptide array binding signal intensity
1,GKKVRPLLVLLLSRA,≤ 0

# Target: ScRvs167
# Test: as above
# Summary of the method: as §1
row,Binder,SPOT peptide array binding signal intensity
1,GKKVRPLLVLLLSRA,9.67

# Target: ScSho1
# Test: as above
# Summary of the method: as §1
row,Binder,SPOT peptide array binding signal intensity
1,GKKVRPLLVLLLSRA,1560

# Target: ScSla1-D1-D2
# Test: as above
# Summary of the method: as §1
row,Binder,SPOT peptide array binding signal intensity
1,GKKVRPLLVLLLSRA,≤ 0

# Target: ScSla1-D3
# Test: as above
# Summary of the method: as §1
row,Binder,SPOT peptide array binding signal intensity
1,GKKVRPLLVLLLSRA,5.5

# Target: SpAbp1-D1
# Test: as above
# Summary of the method: as §1
row,Binder,SPOT peptide array binding signal intensity
1,GKKVRPLLVLLLSRA,52.5

# Target: SpBbc1
# Test: as above
# Summary of the method: as §1
row,Binder,SPOT peptide array binding signal intensity
1,GKKVRPLLVLLLSRA,0.5

# Target: SpBzz1-D1
# Test: as above
# Summary of the method: as §1
row,Binder,SPOT peptide array binding signal intensity
1,GKKVRPLLVLLLSRA,21.5

# Target: SpBzz1-D2
# Test: as above
# Summary of the method: as §1
row,Binder,SPOT peptide array binding signal intensity
1,GKKVRPLLVLLLSRA,≤ 0

# Target: SpCyk3
# Test: as above
# Summary of the method: as §1
row,Binder,SPOT peptide array binding signal intensity
1,GKKVRPLLVLLLSRA,7

# Target: SpHof1
# Test: as above
# Summary of the method: as §1
row,Binder,SPOT peptide array binding signal intensity
1,GKKVRPLLVLLLSRA,157

# Target: SpHof1-2
# Test: as above
# Summary of the method: as §1
row,Binder,SPOT peptide array binding signal intensity
1,GKKVRPLLVLLLSRA,27.8

# Target: SpHof1-3
# Test: as above
# Summary of the method: as §1
row,Binder,SPOT peptide array binding signal intensity
1,GKKVRPLLVLLLSRA,758

# Target: SpHse1
# Test: as above
# Summary of the method: as §1
row,Binder,SPOT peptide array binding signal intensity
1,GKKVRPLLVLLLSRA,1200

# Target: SpLsb1
# Test: as above
# Summary of the method: as §1
row,Binder,SPOT peptide array binding signal intensity
1,GKKVRPLLVLLLSRA,≤ 0

# Target: SpLsb4
# Test: as above
# Summary of the method: as §1
row,Binder,SPOT peptide array binding signal intensity
1,GKKVRPLLVLLLSRA,41

# Target: SpMyo1
# Test: as above
# Summary of the method: as §1
row,Binder,SPOT peptide array binding signal intensity
1,GKKVRPLLVLLLSRA,3.75

# Target: SpNbp2
# Test: as above
# Summary of the method: as §1
row,Binder,SPOT peptide array binding signal intensity
1,GKKVRPLLVLLLSRA,1290

# Target: SpPex13
# Test: as above
# Summary of the method: as §1
row,Binder,SPOT peptide array binding signal intensity
1,GKKVRPLLVLLLSRA,3

# Target: SpRvs167
# Test: as above
# Summary of the method: as §1
row,Binder,SPOT peptide array binding signal intensity
1,GKKVRPLLVLLLSRA,6.83

# Target: SpSla1-D1-D2
# Test: as above
# Summary of the method: as §1
row,Binder,SPOT peptide array binding signal intensity
1,GKKVRPLLVLLLSRA,1

# Target: SpSla1-D3
# Test: as above
# Summary of the method: as §1
row,Binder,SPOT peptide array binding signal intensity
1,GKKVRPLLVLLLSRA,≤ 0
